Source: PubChem BioAssay
STK33 kinase inh: inhibitors of purified STK33 kinase, primary screen, biochemical, ADP-Glo luminescence, homogeneous, cell-free; Serine/threonine-protein kinase 33 (Homo sapiens), Q9BYT3; MBP phosphorylation; inhibition, % at 10 µM; 320,000 tested, 0.073% active; AID 2661, 2010;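 active = inhibition at or above 25%, using the most active replicate where run in duplicate; inactive = inhibition below 25%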
Target sequence (Q9BYT3 whole entry, looked up): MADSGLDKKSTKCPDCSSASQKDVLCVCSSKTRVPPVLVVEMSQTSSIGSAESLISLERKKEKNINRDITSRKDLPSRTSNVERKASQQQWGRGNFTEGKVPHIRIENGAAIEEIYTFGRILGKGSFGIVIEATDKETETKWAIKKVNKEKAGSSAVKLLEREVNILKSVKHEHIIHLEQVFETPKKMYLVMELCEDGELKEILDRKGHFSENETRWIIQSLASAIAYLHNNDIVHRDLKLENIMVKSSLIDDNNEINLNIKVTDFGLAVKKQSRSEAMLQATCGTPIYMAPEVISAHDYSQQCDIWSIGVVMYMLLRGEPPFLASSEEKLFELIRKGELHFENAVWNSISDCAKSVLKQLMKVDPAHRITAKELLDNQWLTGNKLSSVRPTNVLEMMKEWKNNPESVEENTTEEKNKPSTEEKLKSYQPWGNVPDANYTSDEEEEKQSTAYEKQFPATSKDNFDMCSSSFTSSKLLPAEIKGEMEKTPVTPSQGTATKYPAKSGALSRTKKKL
Dyrk1A ADPGlo: rat Dyrk1A kinase inhibitors, primary screen, biochemical, single point, plate reader; 310,000 tested, 0.43% active; inhibition, % at 12.5 µM; Dual specificity tyrosine-phosphorylation-regulated kinase 1A (Rattus norvegicus), Q63470; ADP-Glo luminescence, NFATc1 peptide; in the data active = inhibition above about 50%
HIF activator: HIF pathway transcriptional activators, primary screen, cell-based, U2OS HRE-luciferase, luminescence; U2OS HRE-luciferase reporter; normalized: DMSO 0%, desferrioxamine 100%; activation, % at 7.5 µM (by protocol); 300,000 tested, 0.32% active; AID 1910, 2009;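 active = mean activation of at least 10% of the iron chelator positive control signal, with at least half of replicates also reaching 10%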
PP1 inh: PP1-alpha phosphatase inhibitors, primary screen, counter-screen for PP5 inhibitor project, biochemical, fluorescence, OMFP substrate, single point | inhibition, % at 6.7 µM | Serine/threonine-protein phosphatase PP1-alpha catalytic subunit (Homo sapiens), P62136 | purified PP1alpha | 320,000 tested, 0.9% active | AID 2235, 2010;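 active = inhibition above the mean inhibition of all tested compounds plus 3 SD, computed separately for each screening campaign, cut at about 15% in these data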
PP5 primary: PP5 phosphatase inhibitors, primary screen, biochemical, fluorescence; Serine/threonine-protein phosphatase 5 (Homo sapiens), P53041; purified PP5c, OMFP substrate fluorescence; inhibition, % at 6.7 µM; 320,000 tested, 0.18% active;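 active = inhibition above the campaign's mean inhibition across all tested compounds plus 3 SD, cut at about 9.5% in these data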
ADP-Glo artifact: ADP-Glo luciferase interference without Dyrk1A, dose response, artefact control for Dyrk1A inhibitor project, biochemical, luminescence, cherry-pick, set 02; shares compounds with Dyrk1A ADPGlo; ADP-Glo luciferase artifact assay, no Dyrk1A; AC50, µM (doses to about 12 µM); 1,300 tested, under 10 active;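 active = fitted half-maximal dose AC50 no more than ten times the top valid tested dose, with luminescence dropping as dose rises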
A number is an active result; - = inactive; . = no result given. Compounds with a hit are over-represented: about 1.5% of the library has one in this group of screens.

SMILES	STK33 kinase inh	Dyrk1A ADPGlo	HIF activator	PP1 inh	PP5 primary	ADP-Glo artifact
CN(CC1CCCO1)S(=O)(=O)c1ccc(C(=O)Nc2ccc3c(c2)OCO3)cc1 (stereo not drawn)	-	-	-	-	-	.
O=C(CSc1nnnn1-c1ccc(O)cc1)Nc1ccc(N2CCOCC2)c(Cl)c1	-	51	-	-	-	-
CCn1cc(C(=O)O)c(=O)c2cc(F)c(N3CCN(C(=S)NC(=O)c4ccccc4F)CC3)cc21	-	-	-	-	-	.
CCN(CC)CC(O)Cn1c(C)c(-c2ccccc2)c2cc([N+](=O)[O-])ccc21 (stereo not drawn)	-	-	-	-	-	.
O=c1oc(-c2ccc(O)c(O)c2)cc2cc(O)cc(O)c12	.	73	.	.	.	-
Nc1ccccc1S(=O)(=O)NC1=NCCCCC1	-	-	-	-	-	.
CN(Cc1cc([N+](=O)[O-])c2cccnc2c1O)C1CCCCC1	-	.	-	-	-	.
O=C(CSc1ncccc1C(=O)O)Nc1ccc2c(c1)OCCO2	-	-	-	-	-	.
O=C(Nc1nc2ccccc2s1)c1ccc(OCC2CCCO2)cc1 (stereo not drawn)	-	57	-	-	-	-
Cn1cnnc1SCC(=O)NCCc1ccc(Cl)cc1Cl	-	-	-	-	-	.
Cc1cc(C)c(S(=O)(=O)/N=C2\C=C(Nc3ccc(C(=O)O)cc3)C(=O)c3ccccc32)c(C)c1	-	69	-	-	-	-
CC(=O)Nc1nc2ccc(Br)cc2s1	-	71	-	-	-	-
Nc1ccc2c(c1)C(=O)C(=O)c1ccccc1-2	-	89	-	39	-	-
O=C(Nc1cc(Cl)ccc1-n1cncn1)c1cccc(S(=O)(=O)N2CCOCC2)c1	-	.	.	-	-	.
C=CCOc1ccccc1CN1CCCN(C)CC1	-	-	-	-	-	.
O=C(CN1CCOCC1)Nc1nc2ccc(F)cc2s1	-	51	-	-	-	-
CCC1COCCS(=O)(=O)N1Cc1ccccc1 (stereo not drawn)	-	55	-	-	-	-
Cc1cccc(-n2nc3c(c2NC(=O)CCC2CCCCC2)CS(=O)C3)c1C (stereo not drawn)	-	55	-	-	-	-
Cc1ccccc1C(=O)NNC(=O)CCCCC(=O)NNC(=O)c1ccccc1C	-	66	-	-	-	-
COc1cc(/C=C2/SC(=O)NC2=O)ccc1Oc1ccc([N+](=O)[O-])cc1[N+](=O)[O-]	-	80	.	-	-	-
CC(C)(C)N1C(=O)c2ccc(C(=O)Nc3ccc(O)cc3)cc2C1=O	-	-	-	-	-	.
CC(C)(C)OC(=O)NCCCCCc1nnc(SCc2ccccc2)o1	-	-	-	-	-	.
CN=C1S/C(=C\c2ccc(O)c(Br)c2)C(=O)N1C	-	91	-	-	-	-
O=C(NCc1ccco1)c1sc2ccccc2c1Cl	-	56	-	-	-	-
O=C(c1ccc2c(c1)OCCCO2)N1CCCCC1	-	59	-	-	-	-
SMILES	STK33 kinase inh	Dyrk1A ADPGlo	HIF activator	PP1 inh	PP5 primary	ADP-Glo artifact
O=C(O)C1C2C=CC(C2)C1C(=O)NCc1cccs1 (stereo not drawn)	-	-	-	-	-	.
COc1ccc(C)cc1NC(=O)c1cccc(C(=O)Nc2cc(C)ccc2OC)c1	-	-	-	-	-	.
C/C(=N\Nc1ccc([N+](=O)[O-])cc1[N+](=O)[O-])C(C)C(C)C (stereo not drawn)	-	-	-	-	-	.
COCCNC(=O)c1cc2cc3ccc(OC)cc3nc2o1	-	58	-	-	-	-
Cc1cc(S(=O)(=O)Nc2nc(CN3CCOCC3)nc3sc4c(c23)CCC4)ccc1F	-	.	.	.	.	.
COc1ccc2cc3cc(C(=O)NCC4CCCO4)oc3nc2c1 (stereo not drawn)	-	54	-	-	-	-
COc1ccccc1CN(C(=O)CNC(=O)c1ccco1)C(C(=O)NCC1CCCO1)c1ccccc1 (stereo not drawn)	-	-	-	-	-	.
CCC(C)[C@H]1CNCCN1CCc1cccc2ccccc12 (stereo partly drawn)	-	51	-	-	-	-
COc1ccc(N2CCN(c3ccc(N4C(=O)COCC4=O)cc3[N+](=O)[O-])CC2)cc1	-	-	-	-	-	.
Fc1ccccc1-c1nc(-c2ccc(-c3nn[nH]n3)cc2)no1	-	59	.	.	.	-
CCN(CC)CCn1c2ccccc2c(=O)c2c(O)ccc(O)c21	.	85	.	.	.	-
NC(=O)C1CCN(C(=O)CC2(CC(=O)O)CCCC2)CC1	-	-	-	-	-	.
O=[N+]([O-])c1cc([N+](=O)[O-])c2oc(-c3ccccc3)c(Br)c2c1O	.	76	-	.	.	-
